CYP2C9 activ = human CYP2C9 activators, primary screen, biochemical, luminescence; recombinant CYP2C9, luciferin-H conversion; stronger effect = higher value; factor 1 = untreated enzyme, 0 = blocked; activation factor at 5 µM; 96,000 compounds, 1.4% hits; AID 1024, 2008;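 active means activation factor of 2 or more for CYP2C9 at a 5 µM dose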;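 further: 0 = sulfaphenazole-blocked wells and 1 = vehicle-only wells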
Target sequence (P11712 whole entry, looked up): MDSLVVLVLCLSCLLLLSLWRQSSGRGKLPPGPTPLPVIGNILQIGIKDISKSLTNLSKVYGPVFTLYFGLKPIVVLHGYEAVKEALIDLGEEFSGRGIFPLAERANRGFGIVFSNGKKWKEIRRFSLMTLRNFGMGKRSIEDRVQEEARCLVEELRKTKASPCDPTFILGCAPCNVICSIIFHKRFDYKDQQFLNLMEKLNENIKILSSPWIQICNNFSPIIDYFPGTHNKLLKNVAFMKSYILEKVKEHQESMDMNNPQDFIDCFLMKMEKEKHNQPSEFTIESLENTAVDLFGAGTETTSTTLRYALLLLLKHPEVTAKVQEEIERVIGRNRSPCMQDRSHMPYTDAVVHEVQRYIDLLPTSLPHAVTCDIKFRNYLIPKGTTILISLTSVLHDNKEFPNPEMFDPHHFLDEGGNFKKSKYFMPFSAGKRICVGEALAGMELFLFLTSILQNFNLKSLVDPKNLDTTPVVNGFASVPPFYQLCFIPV
CYP2C9 inhib = blockers of cytochrome P450 2C9 activity – biochemical, luminescence, ADME assay, primary screen | P11712 | inhibition, % at 5 µM | CYP2C9 Supersomes, luciferin-H conversion | 96,000 compounds, 20% hits;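 active means blocking of liver enzyme CYP2C9 beyond about 50% at 5 µM, limit read from the data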
Mac1 fbg inh = inhibitors of CD11b/CD18 adhesion to fibrinogen, primary screen, K562 cells, luminescence; 93,000 compounds, 0.54% hits; ATPlite luminescence; Mn2+ added to activate the integrin; Integrin beta-2 (Homo sapiens) + Integrin alpha-M (Homo sapiens), P05107+P11215; inhibition, % at 10 µM;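 active means primary inhibition of 50% or more at 10 µM, then 40% or more on retest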
CYP2C19 inhib = blockers of cytochrome P450 2C19 activity – biochemical, luminescence, ADME assay, primary screen | P33261 | CYP2C19 Supersomes, luciferin-H EGE luminescence, 30 min | inhibition, % at 5 µM | 96,000 compounds, 21% hits | AID 778, 2007;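 active means CYP2C19 inhibition above a set limit at 5 µM in the primary screen, cut at about 50% in these data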;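 further: plate controls were negative control wells for no effect and 2.5 mM tranylcypromine positive control for full effect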
CD11b adhes enh = enhancers of CD11b/CD18 adhesion to fibrinogen, primary screen, K562 cells, luminescence. ATPlite luminescence. activation, % at 10 µM. Integrin beta-2 (Homo sapiens) + Integrin alpha-M (Homo sapiens), P05107+P11215. 93,000 compounds, 0.07% hits. AID 1499, 2009;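 active means 10 µM primary screen giving 50% or more activity, confirmed by 40% or more on retest at that dose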
CYP2C19 activ = human CYP2C19 activators, primary screen, biochemical, luminescence; Cytochrome P450 2C19 (Homo sapiens), P33261; recombinant CYP2C19, luciferin-H EGE luminescence; stronger effect = higher value; 0 = fully inhibited enzyme, 1 = untreated enzyme; activation factor at 5 µM; 96,000 tested, under 10 active;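 active means activation factor of at least 2 at 5 µM in the primary screen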;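 further: 0 = wells with 2.5 mM tranylcypromine and 1 = vehicle-only wells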
* = called active by the depositor; . = no result shown. Compounds with a hit are over-represented: about 28% of the library has one in this group of screens.

SMILES	CYP2C9 activ	CYP2C9 inhib	Mac1 fbg inh	CYP2C19 inhib	CD11b adhes enh	CYP2C19 activ
CC1Cc2ccccc2N1C(=O)CSc1nnc(-c2ccccc2)c(-c2ccccc2)n1 (stereo not drawn)	0	100*	.	85*	.	0.2
N#CCSc1nnc2ccc3ccccc3n12	1.5	-46	-30	16	-2	0.8
O=C(CNS(=O)(=O)c1cccc2nonc12)NCc1ccc(F)cc1	0.5	49	-28	53*	1	0.5
Cc1c(N/C(=N/S(=O)(=O)c2ccccc2)c2ccc(Cl)cc2)c(=O)n(-c2ccccc2)n1C	.	.	-29	.	2	.
COCCNC(=S)N/N=C/c1ccc(OCc2ccc(C(=O)OC)cc2)cc1	.	.	12	.	64	.
Cc1csc(=Nc2c(C)n(C)n(-c3ccccc3)c2=O)n1Cc1ccccc1	0.6	42	2	82*	-4	0.2
COc1ccc(OC)c(NC(=O)c2cc(-c3cc(Cl)ccc3O)n[nH]2)c1	2.4*	-143	-9	3	-1	1
CNCc1cc2ccc(C)cc2[nH]c1=O	0.9	8	-13	-4	0	1
Nc1ccccc1S(=O)(=O)c1ccccc1N	1.5	-53	.	43	.	0.6
CCCCSc1nnc([C@H](C)NC(=O)OC(C)(C)C)o1	0.7	33	3	75*	2	0.2
O=S(=O)(c1ccc(F)c(F)c1)N1CCN(Cc2ccc3c(c2)OCO3)CC1	0.6	43	-6	19	-2	0.8
COC(=O)C1CCN(C(=O)c2sc3nc(-c4ccc(F)cc4)cn3c2C)CC1	0.4	62*	0	39	2	0.6
CC(C)N(Cc1nc(-c2ccccc2)no1)C(=O)c1ccc2c(c1)OCO2	0.6	43	0	69*	5	0.3
CO/N=C/NC(=O)N1OC[C@@H]2COc3ccc4ccccc4c3[C@@H]21	0.9	9	-4	57*	1	0.4
Cc1ccc2cc(C#N)c(NCCCNC(=O)C3CCCO3)nc2c1 (stereo not drawn)	0.8	24	-11	22	-3	0.8
O=C(Nc1ccc(CN2CCOCC2)cc1)c1ccc(-c2ccc(Br)cc2)o1	0.8	23	73	18	-1	0.8
Cc1ccc(S(=O)(=O)NC(C)(C)CSc2nnc(N)s2)cc1	0.2	80*	15	99*	-2	0
Cc1ccc(C(=O)COc2ccccc2N2C(=O)c3ccccc3C2=O)cc1	.	.	8	.	0	.
CC(=O)c1ccc(NC(=O)CSc2nnc(NC(=O)CN3CCOCC3)s2)cc1	0.3	67*	-17	6	3	0.9
CCOC(=O)c1cn[nH]c1N	1	3	-30	10	5	0.9
COC(=O)C1=C(N)OC2=C(C(=O)CCC2)C1c1cccs1 (stereo not drawn)	0.8	23	-28	34	4	0.7
C/C=C/c1ccc(OCCN2C(=O)NC(C)(C)C2=O)c(OC)c1	0.9	11	5	37	-2	0.6
CC(NC(=O)c1ccco1)C(c1cccs1)N1CCOCC1 (stereo not drawn)	0.7	33	-8	64*	-2	0.4
COc1cc(Cn2ccnc2)c(OC)cc1Cn1ccnc1	0.3	73*	-13	78*	-2	0.2
O=C(OCc1csc(Nc2ccccc2)n1)c1ccc(Cl)cc1	.	.	77	.	-6	.
SMILES	CYP2C9 activ	CYP2C9 inhib	Mac1 fbg inh	CYP2C19 inhib	CD11b adhes enh	CYP2C19 activ
O=C1NC(c2ccccc2Cl)Nc2ccccc21 (stereo not drawn)	0.9	9	-6	8	0	0.9
c1ccc2c(c1)[nH]c1c(N3CCOCC3)ncnc12	0.5	52*	4	12	-2	0.9
CCOC(=O)CN(C(=O)CSc1nnc2c(n1)[nH]c1c(C)cc(C)cc12)c1ccccc1	1	4	-15	8	4	0.9
Cc1cccc2cc(C#N)c(NCCNS(=O)(=O)c3ccc4c(c3)OCCO4)nc12	0.4	57*	-1	53*	-4	0.5
CCNC(=O)CSc1nc2ccccc2c(=O)n1-c1cc(OC)ccc1OC	0.3	73*	8	49	4	0.5
CCOC(=O)c1sc(-c2ccc(OC)cc2)cc1N	0.3	68*	28	65*	14	0.3
Cc1ccc(/C=N/c2sc3c(c2C#N)CCC3)o1	0.8	23	.	4	.	1
CCOC(=O)/C=C1\SCC(=O)N1CC(=O)NCc1cccc(Cl)c1	.	.	-12	.	-2	.
O=c1nc2sc3ccccc3n2c(=O)n1-c1cccc(Cl)c1	0.7	28	22	68*	-1	0.3
CCN(CCNC(=O)C1CCCN(Cc2nc(-c3ccc(OC)cc3)oc2C)C1)c1ccccc1 (stereo not drawn)	0.4	61*	24	55*	-4	0.4
FC(F)(F)c1ccc(Cl)c(NC(=S)NC2CC2)c1	.	.	38	.	-3	.
N#CCSc1ncnc2c1cnn2CCO	1.1	-9	-6	-9	0	1.1
CC1Cc2ccccc2N1C(=O)Cn1c(=O)cc(O)c2ccccc21 (stereo not drawn)	0.8	22	.	11	.	0.9
N#CC(Cc1ccc(OC(F)F)cc1)c1nc2ccccc2[nH]1 (stereo not drawn)	.	.	18	.	-3	.
COC(=O)c1cc(OC)c(OC)cc1NC(=O)Cn1nnc(-c2ccccc2Cl)n1	0.8	19	-1	14	19	0.9
CS/C(=N\S(=O)(=O)c1ccc(Cl)cc1)c1ccccc1	0.1	89*	3	96*	-3	0
CNC(=O)CSCCn1c(SCC(=O)NC)nc2ccccc2c1=O	0.7	26	1	8	0	0.9
CCCNC(=O)COc1ccccc1[N+](=O)[O-]	.	.	-2	.	-2	.
C=CCn1c(CCNC(=O)c2cccs2)nnc1SCC(=O)c1ccc(Cl)cc1	0.2	79*	6	78*	4	0.2
O=[N+]([O-])c1ccc(OC/C=C2\Oc3ccc([N+](=O)[O-])cc3C2N2CCOCC2)cc1 (stereo not drawn)	0.8	19	6	71*	-2	0.3
Cc1nn(Cc2ccc(C(=O)NC(C)(C)C)o2)c(C)c1Br	0.7	30	74*	50*	-7	0.5
CCOC(=O)CN1C(=O)SC(CC(=O)Nc2nccs2)C1=O (stereo not drawn)	0.7	35	-26	27	1	0.7

High-throughput results (PubChem BioAssay)
